From the supplement of paper PMC6555819

Columns and labels:
Experiment in all cases: PBM binding z-score (relative to random genomic background probes); higher = stronger binding; sequences stand for … in GC…GCGATTGACAGCGTAGAATGAAGG
[1] = tested on: RARb homodimer (NR concentration 270 nM)
In short: (§1)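 Ligand-free nuclear receptor dimers were bound for 1 h to custom Agilent 4×180K protein-binding microarrays. Detection used antibodies against each partner (one per run). Binding z-scores rest on regression-normalized fluorescence, with random background probes as the reference.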

[2] = tested on: RARg:RXRa (NR concentration 270 nM, RXRa partner concentration 90 nM)
In short: as §1

[3] = tested on: RARg homodimer (NR concentration 270 nM)
In short: as §1

[4] = tested on: RXRa DBDmut IVT, anti-RXR (DBD mutation: RXRa K156A/R161A, NR concentration 90 nM)
In short: as §1

[5] = tested on: RXRa homodimer (NR concentration 180 nM)
In short: as §1

[6] = tested on: THRa:RXRa (NR concentration 90 nM, RXRa partner concentration 90 nM)
In short: as §1

[7] = tested on: THRa homodimer (NR concentration 90 nM)
In short: as §1

[8] = tested on: VDR homodimer (NR concentration 270 nM)
In short: as §1

Sequence | PBM binding z-score [1] | PBM binding z-score [2] | PBM binding z-score [3] | PBM binding z-score [4] | PBM binding z-score [5] | PBM binding z-score [6] | PBM binding z-score [7] | PBM binding z-score [8]
AGAATGAGGTTATACGTAGATCAGGGACGAAAGT | 0.962 | 1.77 | 1.35 | 1.87 | 2.14 | 2.39 | 0.878 | 1.06
TGTCAAAGTTCAAAGGTAAGGTAAGTATCCACAC | 3.83 | 6.22 | 6.55 | 4.48 | 7.16 | 3.5 | 0.924 | 4.14
CCTTACGGGTCTCGAGGTTATAGCACGACGAGCG | 0.421 | 0.66 | 0.422 | -0.815 | 1.27 | 1.05 | -0.08 | 0.435
AGAATGAGGTTATTAAGATCAGGCAATTGCGGTC | 0.685 | 1.05 | 0.712 | 1.89 | 1.65 | 2.22 | 0.632 | 1.24
ATCTCTAGGTAACAAGTTCAGAGAAAGAGAGGAC | 1.98 | 1.45 | 1.32 | 0.95 | 1.04 | 1.49 | 0.815 | 2.72
CGTCCAGGGTCAAAGGTCAGTGAAGAGATGACGG | 5.11 | 8.3 | 7 | 2.98 | 9.93 | 4.54 | 1.48 | 3.04
CCCAGTAGGTTATGGGGCATTCAGGCAACGGTGA | 0.987 | 0.653 | 0.48 | -1.2 | 0.869 | 0.512 | -0.000965 | 0.0729
CCAGACAGGTGAGAAGCTAACTCAGCCTCGATTA | 0.0853 | -0.181 | 0.0316 | -0.135 | 0.129 | 0.183 | -0.194 | -0.0982
CGAATTAGGTCATCCAGGACAGTGAATACATTGA | 3.34 | 4.29 | 5.18 | 2.45 | 3.1 | 4.01 | 2.77 | 2.04
TCTTGTAGATCAATAGCGGTTAAGAAAGTGCGCT | -0.0533 | 0.105 | -0.0407 | 0.457 | 0.288 | 0.011 | -0.478 | 0.0262
TTACCAAGGTGATAGGTCGTTGATGCACGCCTTG | 0.852 | 0.727 | 0.286 | -0.12 | 1.51 | 1.25 | 0.482 | 0.256
ACTAGCAGGCCAAGTTTGGGTCACTCCAACAAAG | 2.33 | 2.23 | 1.55 | 0.0144 | 0.704 | 2.47 | 1.05 | 0.157
CCTCGGAGGACAATAGGAGGTCAGAGCTGCCAGA | 3.18 | 2.71 | 2.63 | -0.00493 | 1.64 | 2.43 | 0.711 | 0.843
GTACCAAGGTGAATCGGTCGTTGATGAGTAGGCG | 1.27 | 1.17 | 1.01 | -0.343 | 0.482 | 1.49 | 0.486 | -0.443
CGTCCAAGGACATAGGAGGTCAGTGAAGACAGAT | 3.17 | 2.46 | 3.05 | 0.749 | 1.64 | 3.54 | 1.83 | 1.48
AGAATGAGGTTAAGATCGGGGAAACAGAATACAT | 0.944 | 2.19 | 1.53 | 1.28 | 2.25 | 2.54 | 0.927 | 0.542
AGAATGATGTTACCAAAGATCAGGGAAACGCTTG | -0.737 | 0.0194 | 0.432 | -0.312 | 0.387 | -0.115 | -0.58 | -0.437
GCTTACGGGTCAAAGGCTATAGCATGAATAGAAT | 2.54 | 4.79 | 4.31 | 1.73 | 6.17 | 2.45 | -0.68 | 0.708
CAAACTAGGTCAAGAGTTCAAAGTCCGCTTCCCG | 4.97 | 7.16 | 6.48 | 3.87 | 5.58 | 3.33 | 1.28 | 7.25

Sequence | PBM binding z-score [1] | PBM binding z-score [2] | PBM binding z-score [3] | PBM binding z-score [4] | PBM binding z-score [5] | PBM binding z-score [6] | PBM binding z-score [7] | PBM binding z-score [8]
CCGACTGGGCCAAGGTTACCATAACGCACAGCCA | 0.94 | 0.614 | 0.453 | -0.285 | 0.719 | 1.07 | 0.784 | -0.176
ATACCAAGGCGATCGTGAGGTCGTTGATACTAAC | 0.905 | 0.636 | 0.0519 | 0.303 | 0.794 | 2.26 | 1.5 | 1.85
TCTCGGAGGACAAGAAAGGTCAGAGCTCGACATC | 4.61 | 4.01 | 4.75 | 0.958 | 3.39 | 3.24 | 0.472 | 0.546
ACTTACGGGTCAACGAGTTTATAGCACGCGTATA | 3.4 | 5.13 | 5.14 | 3.3 | 5.62 | 3 | 0.511 | 6.13
TCTCGGAGGACACGAAGGTCATAGCTTTCCAGAG | 3.93 | 4.04 | 4.13 | 1.41 | 3.28 | 3.55 | 1.66 | 3.09
AGTGAAAGTTCACTAGGTAACGTAAGATTCAGCT | 3.4 | 4.46 | 5.32 | 3.84 | 3.77 | 1.96 | -0.00547 | 3.15
CAAACTAGGTGAAAGGTCAAAGTCGAGCCAACCA | 4.61 | 7.35 | 6.17 | 2.27 | 8.91 | 4.19 | 1.31 | 2.49
ATATGTAGGTTAGCAGGGGTCATTCAGACTAGGC | 4.08 | 5.19 | 3.61 | 1.99 | 6.36 | 4.61 | 1.78 | 5.34
ACTTGCAGGCCAAGTTTGGGTCACTCAAACAAAG | 2.46 | 2.6 | 1.88 | 0.31 | 1.01 | 2.53 | 1.22 | 0.527
CAAACTAGGTCAACGTCAAAGTCGGTTTGTGCCA | 3.56 | 4.05 | 4.97 | 1.68 | 2.9 | 3 | 1.02 | 1.07
TCTTGTACATCAACAGGAGGTTAAGAAAGATCGA | 0.799 | 0.549 | 0.344 | 0.744 | 0.927 | 0.755 | -0.281 | 0.136
TCACATAGGTAAAGGTGAAAGTCGAACGATATGA | 1.65 | 1.65 | 1.26 | 1.26 | 2.34 | 1.44 | -0.0581 | -0.223
CAGCCTAAGTCAGGGCCAGTATAGGAGGAACGTT | 0.00988 | -0.148 | -0.0459 | -0.572 | -0.223 | -0.328 | -0.317 | -0.363
ATCTCTATGTAAGACTCAGTTCAGTGAAGAACGC | 0.277 | -0.035 | 0.0537 | 0.294 | -0.183 | 0.172 | 0.339 | 1.16
ACTAGCAGGCCAAGGGTCGCTCAAGATTAGTCCG | 0.923 | 1.12 | 0.872 | -0.27 | 1.13 | 0.795 | -0.633 | -0.246
GCTGCTAGGTCAACTGATGCTCAGCTAAAGCTCG | 3.18 | 4.37 | 5.36 | 1.64 | 2.89 | 2.89 | 0.915 | -0.0358
TAGCCTAGGTCATGGGTCAGTATACCACGCGAAC | 3.88 | 5.09 | 5.02 | 0.71 | 4.72 | 3.51 | 1.65 | 1.29
AGAACGAGGGCACGTTGAGTTGATAGCAGAGTAG | 1.28 | 1.84 | 1.95 | 1.8 | 1.36 | 1.82 | 0.141 | 2.13
CCGACTGGGGCAAGGTAACCATAACGCACAGCCA | 0.426 | 0.417 | 0.527 | -0.495 | 0.481 | 0.522 | 0.219 | -0.0983

Sequence | PBM binding z-score [1] | PBM binding z-score [2] | PBM binding z-score [3] | PBM binding z-score [4] | PBM binding z-score [5] | PBM binding z-score [6] | PBM binding z-score [7] | PBM binding z-score [8]
CGAACGAGGGCATGAGTTGATAGAAAATGCCGAT | 0.815 | 1.29 | 1.56 | 2.47 | 0.995 | 1.28 | -0.093 | 1.74
AATACAGGGTCACTAGGCCAGTGTAGGTACGAAT | 3.48 | 5.29 | 5.09 | 2.82 | 6.04 | 3.4 | 1.26 | 2.89
TTACCAAGGTGAGCTGAGGTCGTTTATCCAACTC | 1.47 | 1.08 | 0.862 | 0.292 | 1.27 | 4.58 | 2.09 | 2.23
GGAACGAGGGCAAGTTGCTAGCAGAGTTTGATGG | 1.37 | 1.23 | 2.1 | 2.26 | 0.745 | 0.911 | -0.229 | 1.44
TTAATGAGGTTATAAGATCAGGGAACGTTGCAAA | 0.668 | 1.59 | 1.01 | 1.63 | 2.13 | 2.04 | 0.52 | 0.74
CCTGCTAGGTCATGGTCAGCTTATCTACAGTATG | 3.15 | 3.67 | 4.7 | 1.86 | 3.01 | 2.97 | 1.52 | 0.201
CGTCAGAGTTCAACTAAGGTAACGTAAAGCACGC | 3.58 | 5.39 | 6.02 | 4.87 | 5.49 | 5.18 | 1.68 | 4.58
CGAACTAGGTCATCCAGGACAGTGACTACATTGA | 3.11 | 4.13 | 4.54 | 2.28 | 2.93 | 3.77 | 2.2 | 1.69
TCTCAGAGGACACGAAAGGTCAGAGCTCGACATC | 4.95 | 5.29 | 6.24 | 1.46 | 4.47 | 3.77 | 0.917 | 0.991
AGACTGAGGTTACCAAAGATCAGGGAAACGCTTG | 0.774 | 2 | 1.59 | 0.709 | 2.5 | 2.7 | 0.552 | 0.497
TTACTAAGGTGAAAGGTCGTTGATGCACGCCTTG | 3.02 | 4.74 | 2.37 | 1.45 | 6.58 | 4 | 2.17 | 1.78
TCTAGCAGGCCAGAGGGGCACTCAAGAGGTACGG | 0.611 | 0.104 | 0.165 | -0.0321 | 0.357 | -0.399 | -0.898 | -0.703
GCTCCGAGGACAAGGTCAGAGCTTTGTCCGTAGA | 3.24 | 3.01 | 3.47 | 1.05 | 2.25 | 3.55 | 2.3 | 0.674
ATCGAAAGGTCGAGGTGAGTCTAGAGAAAGGGAA | 2.89 | 4.34 | 4.48 | 0.715 | 4.46 | 3.01 | 0.76 | 0.695
ACAGACAGGTGAGTGAAGGTAACTCAACTGGACG | 0.036 | 0.211 | 0.661 | -0.368 | 0.324 | 1.75 | -0.422 | -0.644
TGTTGTAGATCAATAGAGGTTAAGAAAGTGCGCT | 1.3 | 1.06 | 0.973 | -0.255 | 1.25 | 2.39 | -0.0243 | 0.759
AGGATGAGGTTATACGTAGATCAGGGAAGAAAGT | 1.66 | 1.85 | 1.16 | 1.66 | 2.27 | 2.39 | 1.27 | 1.08
ATCTCTAGGTAAATTTCAGTGAAAGATCGATAGA | -0.353 | 0.0563 | 0.241 | 0.179 | 0.137 | 0.356 | -0.0111 | 0.034
